Reference: PubChem BioAssay AID1159580 (chemical genetic matrix, 2015)
Where “and” joins values, the source holds several entries; their conditions need not be identical. Equal entries are not always repeated. The campaign covered roughly 5,500 compounds. About 2,000 (36%) were called active. Another 18% or so got no clear call; they are omitted. Cut-off read from the data, not from the text of the source: active = normalized growth mostly below about 0.91 (no sharp cut-off); inconclusive = no clear call, values can overlap the other calls; inactive = mostly above about 0.92. The list shows a part of the results.

Experiment: chemical genetic growth profiling, strain panel (AID 1159580);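 note: tested at 20 µM; growth read once vehicle control cultures reached saturation at 30 °C; 1 = growth at the plate median or of vehicle wells; lower values mean less growth of the strain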
Settings: S. cerevisiae deletion strains, growth OD

Measured: normalized growth

C[C@]12C=CC(=O)C=C1CCC1C3C[C@@H](O)[C@](O)(C(=O)CO)[C@@]3(C)C[C@H](O)[C@@]12F (some centres undefined)
inactive: locus YAL021C, strain ccr4, active compounds read low 0.932 | locus YAL026C, strain drs2, active compounds read low 0.992 | locus YAL030W, strain snc1, active compounds read low 0.996 | locus YBL061C, strain skt5, active compounds read low 0.984 | locus YBR009C, strain hhf1, active compounds read low 0.999 | locus YBR021W, strain FUR4, active compounds read low 1.02 | locus YBR023C, strain chs3, active compounds read low 0.961 | locus YBR171W, strain sec66, active compounds read low 0.976 | locus YBR229C, strain ROT2, active compounds read low 1.01 | locus YBR231C, strain swc5, active compounds read low 1.01 | locus YBR279W, strain paf1, active compounds read low 0.973 | locus YCL011C, strain gbp2, active compounds read low 0.974 | locus YCL016C, strain dcc1, active compounds read low 0.958 | locus YCL029C, strain bik1, active compounds read low 0.98 | locus YCL061C, strain MRC1, active compounds read low 0.996 | locus YCL069W, strain vba3, active compounds read low 0.983 | locus YCR088W, strain abp1, active compounds read low 0.985 | locus YDL005C, strain med2, active compounds read low 0.997 | locus YDL035C, strain GPR1, active compounds read low 1.02 | locus YDL040C, strain nat1, active compounds read low 0.992 | locus YDL074C, strain BRE1, active compounds read low 1.04 | locus YDL101C, strain DUN1, active compounds read low 1.02 | locus YDL134C, strain PPH21, active compounds read low 1 | locus YDL185W, strain tfp1, active compounds read low 0.973 | locus YDL192W, strain arf1, active compounds read low 0.984 | locus YDR001C, strain nth1, active compounds read low 0.983 | locus YDR069C, strain doa4, active compounds read low 0.954 | locus YDR101C, strain arx1, active compounds read low 0.971 | locus YDR137W, strain rgp1, active compounds read low 0.965 | locus YDR150W, strain NUM1, active compounds read low 1.02 | locus YDR159W, strain sac3, active compounds read low 0.975 | locus YDR162C, strain NBP2, active compounds read low 1 | locus YDR195W, strain ref2 0.991 | locus YDR297W, strain sur2, active compounds read low 0.994 | locus YDR318W, strain mcm21, active compounds read low 0.985 | locus YDR334W, strain swr1, active compounds read low 0.976 | locus YDR335W, strain msn5, active compounds read low 0.984 | locus YDR388W, active compounds read low 0.982 | locus YDR392W, strain spt3, active compounds read low 0.896 | locus YDR502C, strain sam2, active compounds read low 0.981 | locus YEL003W, strain gim4, active compounds read low 1 | locus YEL037C, strain rad23, active compounds read low 0.987 | locus YEL061C, strain CIN8 (second series), active compounds read low 0.991 | locus YEL061C, strain CIN8, active compounds read low 1.01 | locus YER015W, strain faa2, active compounds read low 0.999 | locus YER016W, strain bim1, active compounds read low 0.942 | locus YER110C, active compounds read low 0.979 | locus YER111C, strain swi4, active compounds read low 0.975 | locus YER155C, strain BEM2 (second series), active compounds read low 0.989 | locus YER155C, strain BEM2, active compounds read low 1.01 | locus YER167W, strain BCK2, active compounds read low 1 | locus YFR010W, strain ubp6, active compounds read low 1 | locus YGL078C, strain dbp3, active compounds read low 0.981 | locus YGL086W, strain mad1, active compounds read low 0.996 | locus YGL167C, strain pmr1, active compounds read low 0.992 | locus YGL173C, strain kem1, active compounds read low 0.98 | locus YGL227W, strain vid30, active compounds read low 0.962 | locus YGL240W, strain doc1, active compounds read low 0.991 | locus YGL248W, strain PDE1, active compounds read low 1.02 | locus YGL253W, strain hxk2, active compounds read low 0.98 | locus YGR135W, strain pre9, active compounds read low 0.99 | locus YGR229C, strain SMI1, active compounds read low 1.01 | locus YGR252W, strain gcn5, active compounds read low 1.01 | locus YHR013C, strain ard1, active compounds read low 0.952 | locus YHR027C, strain rpn1, active compounds read low 0.998 | locus YHR030C, strain SLT2, active compounds read low 1.01 and 0.984 | locus YHR079C, strain IRE1 (second series), active compounds read low 0.973 | locus YHR079C, strain IRE1, active compounds read low 0.991 | locus YHR094C, strain hxt1, active compounds read low 0.984 | locus YHR129C, strain ARP1, active compounds read low 1.02 | locus YHR142W, strain chs7, active compounds read low 0.956 | locus YHR200W, strain rpn10, active compounds read low 0.988 | locus YIL066C, strain RNR3, active compounds read low 1.01 | locus YIL073C, strain SPO22, active compounds read low 0.984 | locus YIL125W, strain kgd1, active compounds read low 0.989 | locus YIR030C, strain dcg1, active compounds read low 0.98 | locus YJL092W, strain hpr5, active compounds read low 0.99 | locus YJL095W, strain BCK1 (second series), active compounds read low 0.995 | locus YJL095W, strain BCK1, active compounds read low 1.03 and 0.985 | locus YJL115W, strain asf1, active compounds read low 0.971 | locus YJL129C, strain trk1, active compounds read low 0.948 | locus YJL134W, strain LCB3, active compounds read low 1.01 | locus YJL154C, strain vps35, active compounds read low 0.967 | locus YJL164C, strain tpk1, active compounds read low 1.01 | locus YJL166W, strain qcr8, active compounds read low 1.01 | locus YJL168C, strain set2, active compounds read low 0.989 | locus YJL187C, strain SWE1 (second series), active compounds read low 1.01 | locus YJL187C, strain SWE1, active compounds read low 0.982 | locus YJR043C, strain POL32, active compounds read low 1.02
